Bioassay records as filed in PubChem BioAssay.
Only some compounds are listed: those with a hit (about 14% of all), similar ones and a draw of the others.
HCMV inh: qHTS Assay for inhibitors of the human cytomegalovirus (HCMV); HFF cells, HCMV-luciferase reporter, 72 h; active compounds read low; actives 4.5% (n = 410,000); activity change, negative = inhibition, % at 57.5 µM; in the data active = activity change below about -60%; inconclusive = no clear call, values can overlap the other calls; inactive = above about -39%
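Luciferase read-out from HCMV-luciferase-infected HFFs (MOI 1 PFU/cell) 72 h post infection at 37C; compounds added after 16 h cell attachment; activity normalized between buffer-only basal and Salinomycin (10uM) inhibitor controls.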
Pf growth 48h: Primary qHTS for delayed death inhibitors of the malarial parasite plastid, 48 hour incubation; Potency, µM (top dose mostly 28.7 µM), for the others: at the top dose activity change, negative = inhibition, hits mostly inhibitors; actives 5.9% (n = 310,000); P. falciparum luciferase growth in erythrocytes, 48 h; note: potency is the fitted concentration of half-maximal effect
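Luciferase-expressing P. falciparum in infected erythrocytes (2% hematocrit, 0.1% parasitemia final) in RPMI 1640/0.5% Albumax were exposed to compound for 48 hours at 37 C, 5% CO2; growth read as luminescence.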
Sm TGR block: qHTS Assay for the Inhibitors of Schistosoma Mansoni Peroxiredoxins. purified TGR, DTNB reduction, TNB absorbance 405 nm. actives 3% (n = 360,000). Schistosoma mansoni thioredoxin glutathione reductase (TGR), Q962Y6. Potency, µM (highest dose often 114 µM), inactives show at the highest dose activity change, negative = inhibition, hits mostly inhibitors. AID 485364, 2010; note: potency is the fitted concentration of half-maximal effect; nearly all actives have a fitted effect of over 60% in size
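First, TGR (20 nM dispensed) and NADPH were mixed with compound. Second, a 15 min room-temperature incubation followed. Third, further NADPH and then DTNB were added to start the reaction. Finally, TNB absorbance was monitored kinetically.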
Pf growth 96h: Primary qHTS for delayed death inhibitors of the malarial parasite plastid, 96 hour incubation | P. falciparum luciferase reporter growth, 96 h | Potency, µM (highest dose often 28.7 µM), without a hit: top-dose activity change, negative = inhibition, most hits filed as inhibitors | actives 6.9% (n = 320,000) | AID 504834, 2011; note: potency is the fitted concentration of half-maximal effect
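P. falciparum expressing integrated firefly luciferase grown in erythrocytes (2% hematocrit, 0.05% parasitemia final) with compounds for 96 hours at 37 C, 5% CO2. Growth inhibition read as loss of luminescence after adding luciferase detection reagent.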
FBPA Giardia inh: qHTS Assay for Inhibitors of Fructose-1,6-bisphosphate Aldolase from Giardia Lamblia. Potency, µM (series often up to 59.6 µM), for inactives: top-dose activity, negative = inhibition, usual class: inhibitors. actives 0.71% (n = 290,000). purified Giardia FBPA; note: potency is the fitted concentration of half-maximal effect; nearly all actives have a fitted effect of over 55% in size
Target sequence (A8B2U2 whole entry, looked up): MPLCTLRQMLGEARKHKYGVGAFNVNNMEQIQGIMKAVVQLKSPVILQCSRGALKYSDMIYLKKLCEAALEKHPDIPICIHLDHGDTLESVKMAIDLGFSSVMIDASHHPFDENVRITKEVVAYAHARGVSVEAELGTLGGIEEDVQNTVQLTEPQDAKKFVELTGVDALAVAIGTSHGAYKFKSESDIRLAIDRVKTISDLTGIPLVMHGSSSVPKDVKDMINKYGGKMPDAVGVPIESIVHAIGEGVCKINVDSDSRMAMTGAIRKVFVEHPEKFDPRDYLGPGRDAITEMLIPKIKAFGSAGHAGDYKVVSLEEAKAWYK
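40 nM FBPA preincubated 10 min at RT with compound (up to 57.5 uM final), then substrate plus GAPDH/TPI/NAD/arsenate coupling and diaphorase/resazurin added. Fluorescence read after 20 min at RT, 525/598 nm.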
* hit, by the source's call; ? = inconclusive; / = no result given; [ ] = dose if it differs, or a comment. Unless noted, calls come from the whole dose curve; as a rule, active = well fitted curve in the direction sought with a large enough effect; inconclusive = small, poorly fitted or top-dose-only effect, or another doubt; inactive = no such curve, though single readings can be large; an effect the other way counts as inactive or inconclusive. % is set by controls: 0 for no effect and ±100 for the full control effect.

SMILES	HCMV inh	Pf growth 48h	Sm TGR block	Pf growth 96h	FBPA Giardia inh
Cc1cc(C)nc(/N=C(\N)Nc2ccc(C(C)C)cc2)n1	-63.0*	?	-12.8%	11.7µM*	0.0%
CCCCn1c(N)c(N(CC)C(=O)c2cnc(C)cn2)c(=O)[nH]c1=O	-5.1	?	-0.4%	13.1%	/
Nc1c(C(=O)NCCN2CCOCC2)c2nc3ccccc3nc2n1-c1ccc2c(c1)OCO2	?	?	5.5%	2.94µM*	2.9%
CN(C)c1ccc(/C=C/c2ccc3c4ccccc4ccc3[n+]2-c2ccccc2)cc1	-99.0*	8.28µM*	?	?	-10.5%
COCCn1c(SCC(=O)N2CC(=O)Nc3ccccc32)nc2ccccc21	-14.3	-30.2%	-4.9%	-1.4%	9.4%
COc1cc(OC)c(C2C(C#N)=C(N)OC3=C2C(=O)CC(C)C3)cc1OC (stereo not drawn)	-0.4	7.1%	-34.0%	?	?
Cc1ccc(Cn2c(N/N=C/c3ccncc3)nc3c2c(=O)n(C)c(=O)n3C)cc1	160.0	10.4µM*	24.1%	3.7µM*	-27.8%
Cc1ccc(Nc2nc(-c3ccc(C)cc3)c(CC(=O)O)s2)cc1	50.2	16.7%	?	0.0%	-19.7%
N#Cc1ccc(NC(=O)COC(=O)C2CCC2)cc1	75.7	/	/	/	/
CCOc1ccc(NC(=O)CSc2nnc(-c3ccccc3Cl)n2Cc2ccco2)cc1	1.6	?	-24.6%	0.0329µM*	-10.2%
Cc1cc(NC(=O)CCCN2C(=O)c3cccnc3C2=O)no1	-10.8	22.0%	0.0%	11.7µM*	-0.8%
COc1cc(N)c(Cl)cc1C(=O)OCC(=O)NCC1CCCCC1	-66.4*	/	/	/	/
N#CC1=C(N)C(C#N)(C#N)C(c2ccc[nH]2)C2CCCC=C12 (stereo not drawn)	-25.6	?	15.8µM*	?	?
CCC(=O)N1[C@@H]2Cn3c(cccc3=O)[C@H]1[C@@H](C(=O)NC1CCCCC1)[C@@H]2CO	5.0	/	/	/	/
O=C(NCc1ccc(Cl)cc1)c1ccc(Cn2cc(C(F)(F)F)ccc2=O)cc1	-9.8	?	5.1%	?	-2.0%
COc1ccccc1C(=O)NC(CCSC)C(=O)NC1CCCCCC1 (stereo not drawn)	31.1	0.0%	1.6%	?	2.2%
CC1CC(NC(=O)/C=C/C(=O)O)CC(C)(C)C1 (stereo not drawn)	2.5	-1.1%	-1.7%	-10.5%	6.1%
CCc1ccc2[nH]c(=O)c(C(c3nnnn3CCOC)N3CCN(c4ccccc4)CC3)cc2c1 (stereo not drawn)	27.6	?	44.7µM*	-3.6%	-24.0%
CCCS(=O)(=O)NC(=O)C1(C)CCCN(C(=O)c2cc(C)n(C(C)(C)C)n2)C1 (stereo not drawn)	-64.5*	/	/	/	/
CCC(C)(C)NC(=S)Nc1ccccc1C	?	10.4µM*	3.4%	?	2.8%
COc1ccc(C2OCC(C)(C)CO2)cc1OC	-24.6	/	/	/	/
Cn1c(SCC(=O)NC2CCCC2)nnc1-c1ccncc1	15.7	-9.1%	/	-12.0%	1.3%
COC(=O)CN1C(=O)C(O)(CC(=O)c2ccc(Br)cc2)c2ccccc21 (stereo not drawn)	-62.3*	/	-16.5%	2.4%	0.6%
CCOC(=O)c1sc(NC(=O)CSc2n[nH]c(CC(C)C)n2)nc1C	-61.5*	3.5%	-13.2%	?	-0.3%
O=C(c1cccc(Cl)c1)N1CCN(Cc2ccc3c(c2)OCO3)CC1	-15.4	?	-6.6%	6.9%	5.8%
SMILES	HCMV inh	Pf growth 48h	Sm TGR block	Pf growth 96h	FBPA Giardia inh
CN(C)S(=O)(=O)n1cc(/C=C(\NC(=O)c2ccccc2F)C(=O)N2CCCCC2)c2ccccc21	-97.1*	/	/	/	/
FC(F)(F)c1cccc(Nc2c3c(nc4ccc(Cl)cc24)CCC3)c1	-76.2*	/	26.0%	/	/
O=C(Nc1ccc(Cl)cc1)NN1CC(=O)N(c2cccc(C(F)(F)F)c2)CC1=O	22.9	-11.6%	-6.1%	11.4%	1.8%
CC(=O)N1CCc2cc(Br)cc(S(=O)(=O)N3CCC(C)CC3)c21	9.9	/	-8.0%	/	/
CC(C)c1cn(CC[C@@H]2CC[C@@H](NC(=O)C3CCCCC3)[C@@H](CO)O2)nn1	-24.4	/	/	/	/
CCC(C)(C)C1CCC2(CC1)NC(=O)N(CC(=O)NCCc1ccc(OC)c(OC)c1)C2=O (stereo not drawn)	-10.4	11.7µM*	-10.0%	?	/
CCOCCCNC(=O)c1cc(=O)n(Cc2cccc(C)c2)c2ccccc12	-61.6*	?	-15.1%	9.7%	3.1%
COCCN1Cc2cc3cc(C)ccc3nc2SC1=Nc1ccc(OC)cc1	-19.1	?	-19.3%[57.1 µM]	-21.8%	-15.2%
O=C(CC1C(=O)NCCN1C(=O)Nc1ccc(F)cc1)Nc1ccc(F)cc1 (stereo not drawn)	6.9	4.2%	-0.8%	20.3%	-8.9%
CCOC(=O)N1CCc2c(sc(N)c2C#N)C1	-3.1	24.6%	0.3%	7.3%	-23.5%
COc1cc(CC2C(=O)Nc3ccccc32)cc(C)c1O (stereo not drawn)	-31.3	/	39.8µM*	3.6%	-2.5%
Cc1ccc(Sc2c(C)nn(C(=O)COc3ccc(F)cc3)c2C)cc1	2.9	/	-2.0%	/	/
CCOc1ccc(C(=O)COC(=O)c2nn(CC)c(=O)c3ccccc23)cc1	?	?	-1.8%	6.2%	/
COC1CC(NC(C)=O)C(OC(=O)c2ccccc2)C(CBr)O1 (stereo not drawn)	9.2	/	/	/	/
NC1=NC[C@H](Cc2ccccc2)N1CCCCC1CCCCC1	-31.1	?	9.8%	11.7µM*	3.0%
COc1ccccc1-n1cnc2cc(C(=O)NCCCN3CCOCC3)ccc21	2.9	-11.3%	-9.4%	?	3.8%
COc1cc(Cl)c(C)cc1NC(=O)c1cc(S(=O)(=O)N(C)C)ccc1N1CCCC1	4.8	4.65µM*	1.8%	2.33µM*	8.7%
Cc1cccc(CNc2ncncc2-c2cccnc2)c1	/	/	/	/	4.6%
CN1CCc2nc(SCc3ccc(Cl)cc3)c(C#N)c(-c3cccs3)c2C1	-108.8*	/	/	/	/
Cc1ccc(Cn2nnc3c(=O)[nH]c(C4CCN(S(=O)(=O)c5cc(C)ccc5C)CC4)nc32)cc1	37.3	5.22µM*	6.2%	/	-6.8%
